Shiga toxin inh: A qHTS for Small Molecule Inhibitors of Shiga Toxin | AID 2315, 2010 | 9.2% of 290,000 active | inhibition, % at 38.7 µM | Vero cells, Shiga toxin protein synthesis inhibition reporter; in the data active = inhibition mostly above about 28%, no sharp cut-off; inactive = mostly below about 43%
AmpC no deterg: qHTS Inhibitors of AmpC Beta-Lactamase (assay without detergent) | AmpC nitrocefin hydrolysis, absorbance 480 nm, 0.0001% Triton | 0.52% of 330,000 active | P00811 | Potency, µM (titrated, usually from 57.1 µM), hits mostly inhibitors; also: nearly all actives have a fitted effect of over 20% in size
Target sequence (P00811 whole entry, looked up): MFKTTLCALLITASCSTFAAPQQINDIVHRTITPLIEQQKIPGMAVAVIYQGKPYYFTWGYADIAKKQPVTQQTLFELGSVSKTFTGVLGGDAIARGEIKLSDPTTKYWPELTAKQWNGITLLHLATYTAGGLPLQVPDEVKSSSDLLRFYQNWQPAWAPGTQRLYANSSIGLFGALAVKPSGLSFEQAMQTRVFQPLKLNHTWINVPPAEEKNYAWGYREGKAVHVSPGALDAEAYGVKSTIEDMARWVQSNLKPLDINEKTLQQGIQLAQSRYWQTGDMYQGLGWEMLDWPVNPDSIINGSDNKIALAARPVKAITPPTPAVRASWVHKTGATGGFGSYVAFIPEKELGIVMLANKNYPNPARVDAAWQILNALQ
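20 mM phosphate pH 7.0 + 0.01% (detergent screen) or 0.0001% Triton X-100; 5.3 nM AmpC reagent; cpd preinc 15 min RT; nitrocefin (800 uM stock) to start; A480 q20 s × 4 min; Activity was normalised to no-enzyme and no-compound control wells.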
NS1 inh: qHTS Assay for Inhibitors of Influenza NS1 Protein Function. Potency, µM (top dose mostly 46.1 µM). 0.4% of 270,000 active. AID 2326, 2010; calls by dose curve; also: actives are rising curves; nearly all actives have a fitted effect of over 50% in size
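Read-out: OD600 growth recovery of NS1-expressing budding yeast. Cells grown overnight at 30C in -URA glucose medium, washed, resuspended and diluted 1:100 in 2% galactose assay medium, pH 6.0. Same strain lacking NS1 served as positive control.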
CHX counter: Cycloheximide Counterscreen for Small Molecule Inhibitors of Shiga Toxin. cell reporter, cycloheximide protein synthesis inhibition counterscreen. max response, %. 12% of 300,000 active. AID 2314, 2010; in the data active = max response mostly above about 13%, no sharp cut-off; inactive = mostly below about 14%; also: read at 38.3 µM for the half of the compounds with a filed dose
AmpC detergent: qHTS Inhibitors of AmpC Beta-Lactamase (assay with detergent) | AmpC hydrolysis of nitrocefin, absorbance 480 nm, 0.01% Triton | Potency, µM (highest dose often 114 µM), usual class: inhibitors | 0.041% of 370,000 active; also: nearly all actives have a fitted effect of over 25% in size
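20 mM phosphate pH 7.0 + 0.01% (detergent screen) or 0.0001% Triton X-100; 5.3 nM AmpC reagent; cpd preinc 15 min RT; nitrocefin (800 uM stock) to start; A480 q20 s × 4 min; Activity was normalised to no-enzyme and no-compound control wells.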
Hits are given with their value; [ ] = dose if it differs, or a comment. Only a selection was taken, and hits are over-represented in it overall. Unless noted, calls follow the shape of the dose curve; as a rule, active = well fitted curve in the direction sought with a large enough effect; inconclusive = small, poorly fitted or top-dose-only effect, or another doubt; inactive = no such curve, though single readings can be large; an effect the other way counts as inactive or inconclusive.

`Nc1nc2ccccc2n1CCOc1ccccc1Cl` gave Shiga toxin inh inactive, AmpC no deterg inactive, NS1 inh inactive, CHX counter inactive and AmpC detergent inactive.
`COc1ccc(NC(=O)C2CCCC2)cc1` gave Shiga toxin inh inactive, AmpC no deterg inactive, NS1 inh inactive, CHX counter inactive and AmpC detergent inactive.
Cc1ccc(C(=O)NNC(=O)CCCN2C(=O)/C(=C/c3ccccc3Cl)SC2=S)cc1 was read as Shiga toxin inh inactive, AmpC no deterg 32µM, NS1 inh inactive, CHX counter inactive and AmpC detergent inactive.
For Cc1ccc(C)c(NC(=O)Cn2cc(S(=O)(=O)c3ccc(F)cc3)c(=O)c3cc(F)ccc32)c1 the results were AmpC detergent inactive.
For COC(=O)c1ccc(CN(C)S(=O)(=O)c2cccs2)cc1 the results were Shiga toxin inh 76, AmpC no deterg inactive, NS1 inh inactive, CHX counter 56 and AmpC detergent inactive.
For CCOc1ccccc1NC(=O)COC(=O)C12CC3CC(CC(O)(C3)C1)C2 the results were AmpC no deterg inactive and AmpC detergent inactive.
For COc1ccc(OC)c(N/C=C/C(=O)c2ccccc2)c1 the results were Shiga toxin inh inactive, AmpC no deterg inactive, NS1 inh inactive, CHX counter inactive and AmpC detergent inactive.
Screening CCc1ccc2nc(NC(=O)CCCc3cccs3)sc2c1 returned Shiga toxin inh 49, AmpC no deterg inactive, NS1 inh inactive, CHX counter 33 and AmpC detergent inactive.
O=C(NC1C2CC3CC(C2)CC1C3)c1ccc2c(c1)OCO2 (stereo not drawn) was read as Shiga toxin inh 36, AmpC no deterg inactive, CHX counter 28 and AmpC detergent inconclusive.
For Cc1ccc(/C=C/c2nnc(-c3ccccc3)o2)cc1 the results were Shiga toxin inh inactive, AmpC no deterg inactive, NS1 inh inactive, CHX counter 23 and AmpC detergent inconclusive.
For COc1cccc(C(=O)Oc2ccc3ccc(O)cc3c2)c1 the results were AmpC no deterg inactive, NS1 inh inactive, CHX counter 38.5 and AmpC detergent inactive.
Cc1cccc(NC(=O)N2CC=C(c3c[nH]c4ccccc34)CC2)c1C was read as AmpC detergent inactive.
Screening COc1ccccc1NC(=O)C1CCN(C(=O)c2sc3nc[nH]c(=O)c3c2C)CC1 returned AmpC detergent inactive.
CCN(CC)C(=O)c1sc(NC(=O)c2ccc3c(c2)OCO3)c(C(N)=O)c1C was read as Shiga toxin inh inactive, AmpC no deterg inactive, NS1 inh inactive, CHX counter 42 and AmpC detergent inactive.
CCCn1c(COc2ccccc2OC)nc2ccccc21 was read as AmpC no deterg inactive, NS1 inh inactive, CHX counter 14 and AmpC detergent inactive.
Screening COc1ccccc1C1C=C(c2ccccc2)Nc2nnnn21 (stereo not drawn) returned Shiga toxin inh 165, AmpC no deterg inactive, NS1 inh inactive, CHX counter inactive and AmpC detergent inactive.
Screening O=C(CCc1nc(-c2ccccc2)no1)NCc1ccccc1CN1CCOCC1 returned AmpC no deterg inactive and AmpC detergent inactive.
Screening COc1ccc(N(CC(=O)NCCSc2ccccn2)S(C)(=O)=O)cc1 returned Shiga toxin inh inactive, AmpC no deterg inactive, NS1 inh inactive, CHX counter inactive and AmpC detergent inactive.
`CC(=O)Nc1ccc(CN2CCCN(C)CC2)cc1` gave Shiga toxin inh inactive, AmpC no deterg inactive, NS1 inh inactive, CHX counter inactive and AmpC detergent inactive.
For O=C1c2ccccc2C(Nc2cccnc2)N1Cc1ccc2c(c1)OCO2 (stereo not drawn) the results were Shiga toxin inh inactive, AmpC no deterg inactive, NS1 inh inactive, CHX counter inactive and AmpC detergent inconclusive.
Nc1nc(SCC(=O)c2ccc([N+](=O)[O-])cc2)n[nH]1 was read as Shiga toxin inh inactive, AmpC no deterg inactive, NS1 inh inactive, CHX counter inactive and AmpC detergent inactive.
Screening COc1ccc(/C=C/c2ccccc2)cc1[C@H]1[C@@H]2C=CCC[C@@]2(C)C(=O)N1Cc1ccccc1 returned Shiga toxin inh 44, AmpC no deterg inactive, NS1 inh inconclusive, CHX counter 20 and AmpC detergent inactive.
Screening COc1ccc(OCCSc2nc(C)nc3ccccc23)cc1 returned Shiga toxin inh inactive, AmpC no deterg inactive, CHX counter 43 and AmpC detergent inactive.
O=c1[nH]c(=O)n(CCC2=CCCCC2)c(O)c1C=Nc1cccc(F)c1 was read as Shiga toxin inh inactive, AmpC no deterg inactive, NS1 inh inactive, CHX counter inactive and AmpC detergent inactive.
COc1ccc(Nc2ncnc3c2nc2n3CCCCC2)cc1 was read as AmpC detergent inactive.
`CC[C@H](C)[C@@H](NC(=O)O[C@@H]1C(=O)c2cc(Br)ccc2O[C@H]1c1cccc(OC)c1)C(=O)OC` gave Shiga toxin inh inactive, AmpC no deterg inactive, NS1 inh inactive, CHX counter inactive and AmpC detergent inconclusive.
Screening CSc1ccccc1NC(=O)Nc1ccccc1 returned Shiga toxin inh 91, AmpC no deterg inactive, NS1 inh inactive, CHX counter 25 and AmpC detergent inactive.
O=C(c1cc(Cl)ccc1OCc1ccccc1)N1CCOCC1 was read as Shiga toxin inh inactive, AmpC no deterg inactive, NS1 inh inactive, CHX counter 20 and AmpC detergent inconclusive.
`CCOC(=O)Cn1c(=O)n(C2CCCCC2)c2nc(-c3c(F)cccc3Cl)nc(C(N)=O)c21` gave AmpC detergent inactive.
CCC(=O)C1=C(c2cccc([N+](=O)[O-])c2)N(C(=O)CC)n2c(nnc2C2CCCCC2)S1 was read as AmpC detergent inactive.
CCN(Cc1ccccc1)c1ncnc2c1cnn2-c1ccc(F)cc1 was read as AmpC detergent inactive.
`CCn1c(SCC(=O)c2ccc3c(c2)OCCO3)nnc1-c1ccco1` gave Shiga toxin inh inactive, AmpC no deterg inactive, NS1 inh inactive, CHX counter 15 and AmpC detergent inconclusive.
Screening C/C(=N\NC(=O)c1ccoc1C)c1ccc(Br)s1 returned Shiga toxin inh 79.5, AmpC no deterg inactive, NS1 inh inactive, CHX counter 57.2 and AmpC detergent inactive.
Screening COc1ccccc1CNC(=O)/C=C/c1ccc(S(=O)(=O)NCc2ccco2)cc1 returned Shiga toxin inh active, AmpC no deterg inactive, NS1 inh inactive, CHX counter 20 and AmpC detergent inactive.
For O=C(N/N=C/c1ccccc1)c1n[nH]c2c1CCCC2 the results were Shiga toxin inh 75.7, AmpC no deterg inactive[11.4 µM], CHX counter 27.1 and AmpC detergent inactive.
O=C(C1CC1)N1CCN(c2nc3ccccc3s2)CC1 was read as Shiga toxin inh 132, AmpC no deterg inactive, NS1 inh inactive, CHX counter 33 and AmpC detergent inactive.
